# The panel holds about 79,000 compounds, 15% with a hit somewhere; the sample as a whole holds those more often. Unmarked numbers belong to inactive results. Cut-off read from the data, not from the text of the source: active = growth inhibition above about 70%; inactive = the rest.
# Assay: NCI Yeast Anticancer Drug Screen. Data for the rad50 strain (AID 155);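 note: 0% = growth of vehicle-only cultures of the same strain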
# Details: S. cerevisiae rad50 strain growth inhibition; at 50.0 µM; hits give high values
# Summary of the method: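 Relative growth inhibition (compound vs vehicle) was measured in yeast with a defined repair-gene alteration.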
row,SMILES,growth inhibition [%]
1,CCOC(=O)c1ccc(NC(=O)/C=C/C(=O)O)cc1,-20.2
2,Cc1ccc(-n2cnc3c(Cl)ncnc32)cc1,-18.1
3,CCOC(=O)N[C@@H]1C(CC(=O)OC)O[C@H]2OC(C)(C)O[C@H]21 (stereo not given in full),18.1
4,COc1ccc(N=Cc2cc(Cl)cc(Cl)c2OC(=O)c2ccccc2)cc1,-10.6
5,CSc1nc(N)c(NS(=O)(=O)c2ccc([N+](=O)[O-])cc2)c(=O)[nH]1,4.35
6,CCOc1ncc(C(O)c2ccc(F)cc2)c(OCC)n1 (stereo not given),17.1
7,COc1cc(C(=O)N2C3C4CCC(C)(OC4(C)C)C32)cc(OC)c1OC (stereo not given),18.4
8,CCCCc1c[nH]n(C(N)=NCCSCc2nc[nH]c2C)c1=O,-7.15
9,CCOC(=O)c1ccc(C(=O)OCC)n1-c1cc2cc(c1)CSCc1cc(cc(-n3c(C(=O)OCC)ccc3C(=O)OCC)c1)CSC2,-26.2
10,NC1C=NNC1=O (stereo not given),-11.1
11,O=C1CSC(=NCCN=C2NC(=O)CS2)N1,10.5
12,OCC1CC=CCC1 (stereo not given),2.35
13,CC(C)=CCC/C(C)=C/CN,9.25
14,O=C(Oc1ccc(OC(=O)c2ccccc2)c(C2CCCCCC2)c1)c1ccccc1,32.9
15,Cc1[nH]c(=O)nc(N/N=C/c2ccc(Cl)cc2)c1C(=O)Nc1ccc(Cl)cc1,-5.35
16,CC(=O)C1(C)CCC2C3CCC4=CC(=O)CCC4=C3CCC21C (stereo not given),32.1
17,CC(C)N1CN(C(C(=O)N[C@@H]2C(=O)N3C2SC(C)(C)C3C(=O)O)c2ccccc2)CSC1=S (stereo not given in full),48.8
18,N#CC(C(=O)C(=O)Nc1cccc(Cl)c1)c1ccccc1 (stereo not given),-4.55
19,CCC(C)(CCC(C)C)c1ccncc1 (stereo not given),-3.45
20,CCCCOC(OCCCC)C(OCCCC)OCCCC,18.9

row,SMILES,growth inhibition [%]
1,C=CCOC(=O)CC(O)(CC(=O)OCC=C)C(=O)OCC=C,-3.4
2,CC1=C(C(=O)Nc2ccc([N+](=O)[O-])cc2)C(c2ccc3c(c2)OCO3)C(C(=O)Nc2ccc([N+](=O)[O-])cc2)=C(C)N1,8.65
3,O=C(O)CCC1(c2ccccc2)NC(=O)NC1=O (stereo not given),-39.1
4,COc1ccccc1C1C(C(=O)Nc2ccccc2)=C(C)NC(C)=C1C(=O)Nc1ccccc1,-3.2
5,C[C@]12CC[C@@H]3c4ccc(OCCCO)c([N+](=O)[O-])c4CC[C@H]3[C@@H]1CCC2=O,16.3
6,C[Si](C)(C)N1CCCC1,-22.1
7,CCOCCOC(=O)c1ccc(C(C)C)cc1,4.9
8,NC(=O)c1ccccc1NC(=O)C(=O)C(C(=O)c1ccc2ccccc2c1)C1OC(=O)c2ccccc21 (stereo not given),0.7
9,N#CCCN(c1ccc(C=Nc2ccc(C(=O)O)cc2)cc1)S(=O)(=O)c1ccccc1,-0.1
10,CCCCC1=C(C)C/C(=N/Nc2ccc([N+](=O)[O-])cc2[N+](=O)[O-])C(C)C1CCCC (stereo not given),3.7
11,CC(=O)Nc1ccc(S(=O)(=O)N=S(c2ccccc2)c2ccccc2)cc1,14.7
12,CCCCCCCCCCCCSc1nc2c([nH]1)c(=O)n(C)c(=S)n2C,-24.1
13,CC1(C)OC2C(COCc3ccccc3)=CC(n3ccc(=O)[nH]c3=O)C2O1 (stereo not given),-8.3
14,O=C1C=CC(=O)C1N=Nc1ccccc1,43.9
15,CCOC(=O)Nc1ccc(C2SCCN2C(=O)Nc2ccc(Cl)cc2)cc1 (stereo not given),-9.5
16,C[C@@]12CCC(=O)C=C1CC[C@H]1C2C(=O)C[C@]2(C)C1CC[C@@]2(O)C(=O)COC(=O)CCC(=O)O (stereo not given in full),0.1
17,O=S(=O)(c1ccc(O)c(Cl)c1)c1ccc(O)c(Cl)c1,32.8
18,CC(C)N(C(=O)C12C3C4C5C3C1(C(=O)N(C(C)C)C(C)C)C5(C#N)C42)C(C)C (stereo not given),22.6
19,NCc1ccccc1F,-10.2
20,O=C1c2ccccc2C(=O)N1Cc1ccccc1-c1c2nc(c(-c3ccccc3CN3C(=O)c4ccccc4C3=O)c3ccc([nH]3)c(-c3ccccc3CN3C(=O)c4ccccc4C3=O)c3nc(c(-c4ccccc4CN4C(=O)c5ccccc5C4=O)c4ccc1[nH]4)C=C3)C=C2,11.8
